In all, about 310,000 compounds went through this assay and about 14,000 (4.5%) showed an effect of 50% or more. The effect is printed as a negative number. The sample as a whole holds a higher share of strong results than the screen did.
biological target: human ether-à-go-go-related gene (hERG) potassium channel (human, UniProt Q12809); experiment: primary screen, population patch clamp on CHO cells stably expressing hERG; higher = less effect of the substance
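Also: peak tail current of the secondary pulse compared with the same well before compound.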

Sequence of human ether-à-go-go-related gene (hERG) potassium channel (Q12809 whole entry, looked up): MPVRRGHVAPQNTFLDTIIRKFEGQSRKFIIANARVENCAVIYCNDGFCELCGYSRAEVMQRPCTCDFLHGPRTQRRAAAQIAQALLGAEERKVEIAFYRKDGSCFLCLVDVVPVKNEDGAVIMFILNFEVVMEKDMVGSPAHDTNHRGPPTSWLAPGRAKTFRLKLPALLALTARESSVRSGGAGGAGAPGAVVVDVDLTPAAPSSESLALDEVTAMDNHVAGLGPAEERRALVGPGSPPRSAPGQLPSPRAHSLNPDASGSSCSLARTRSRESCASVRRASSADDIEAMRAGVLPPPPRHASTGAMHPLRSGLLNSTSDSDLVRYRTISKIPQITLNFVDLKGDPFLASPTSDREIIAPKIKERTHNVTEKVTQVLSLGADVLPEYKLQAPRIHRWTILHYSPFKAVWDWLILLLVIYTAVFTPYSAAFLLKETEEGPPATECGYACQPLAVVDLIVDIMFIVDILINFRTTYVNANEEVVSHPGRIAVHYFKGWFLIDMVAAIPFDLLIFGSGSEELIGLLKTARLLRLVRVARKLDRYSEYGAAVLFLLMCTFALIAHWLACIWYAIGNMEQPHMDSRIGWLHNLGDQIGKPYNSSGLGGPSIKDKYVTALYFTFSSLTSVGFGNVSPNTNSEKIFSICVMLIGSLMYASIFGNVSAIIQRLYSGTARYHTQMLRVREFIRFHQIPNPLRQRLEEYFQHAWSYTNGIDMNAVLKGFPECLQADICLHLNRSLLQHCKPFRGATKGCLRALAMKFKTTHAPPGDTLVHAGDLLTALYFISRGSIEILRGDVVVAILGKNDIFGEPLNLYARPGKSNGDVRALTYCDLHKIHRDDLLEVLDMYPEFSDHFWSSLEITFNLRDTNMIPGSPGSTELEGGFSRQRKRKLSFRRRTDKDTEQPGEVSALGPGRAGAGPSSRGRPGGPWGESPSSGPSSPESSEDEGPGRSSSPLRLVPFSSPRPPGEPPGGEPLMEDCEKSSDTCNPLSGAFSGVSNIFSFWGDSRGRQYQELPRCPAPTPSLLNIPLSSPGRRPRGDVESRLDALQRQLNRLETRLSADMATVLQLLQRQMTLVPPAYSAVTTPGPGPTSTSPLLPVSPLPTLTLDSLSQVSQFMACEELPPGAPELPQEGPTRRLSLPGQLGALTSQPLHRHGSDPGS

| Structure (SMILES) | hERG current change (%, negative = inhibition) at 10uM [%] |
| --- | --- |
| Cc1ccc(-n2c(=O)[nH]c3c(C(N)=O)nc(C(C)C)nc32)cc1 | 15.1 |
| O=C(Nc1ccc(C(=O)N2CCOCC2)cc1)c1cccc(Br)c1 | 3.11 |
| O=S(=O)(c1ccc(NC(=S)N/N=C/c2c3ccccc3cc3ccccc23)cc1)N1CCOCC1 | 8.09 |
| CC(C)C(=O)Nc1nc(-c2ccc([N+](=O)[O-])cc2)cs1 | 7.04 |
| CCC(C)[C@H](N)c1nnc(SCC(=O)Nc2cccc(Cl)c2)o1.Cl (stereo partly drawn) | -15.6 |
| N#C/C(=C/c1cccc(O)c1)C(=O)NCc1ccc(Cl)cc1 | 31 |
| CC(C)NC(=O)[C@@H]1CSC2c3ccccc3C(=O)N21 (stereo partly drawn) | 12.7 |
| CN1CCN(c2ccccc2NC(=O)c2cccc(OCc3ccccc3)c2)CC1 | -78.9 |
| CCN1C(=O)c2cccc3c(S(=O)(=O)NCC4CCCO4)ccc1c23 (stereo not drawn) | 1.95 |
| COc1cccc(/C=C/C(=O)Nc2ccccc2N2CCOCC2)c1 | -15.4 |
| COc1ccc(/C=C/C(=O)NC(=S)NN2CCCCC2c2cccnc2)cc1 (stereo not drawn) | -26.9 |
| COc1ccc(N(C)S(=O)(=O)c2cccc(C(=O)NCC(c3cccs3)N(C)C)c2)cc1 (stereo not drawn) | -52.3 |
| CC1CCN(S(=O)(=O)c2ccc3c(c2)N(CC(=O)NCCCN2CCCC(C)C2)C(=O)CS3)CC1 (stereo not drawn) | -20.6 |
| CCOc1ccc(Nc2nc(N)c([N+](=O)[O-])c(N3CCN(CC)CC3)n2)cc1 | -62.6 |
| COc1cc(C(=O)N2CCC(n3cnc4cc(F)ccc43)CC2)cc(OC)c1OC | -56.9 |
| COCCNC(=O)CSc1nc2ccc(N3CCOCC3)cc2c(=O)n1CCc1ccccc1 | -55.1 |
| Cc1ccc(-c2nn3c(C)nnc3c3ccccc23)cc1S(=O)(=O)NCc1ccco1 | -33.3 |
| CCN1CCN(S(=O)(=O)Cc2ccccc2)CC1 | 8.52 |
| CC(C)(CNC(=O)c1ccc(Cl)c(S(=O)(=O)N2CCc3ccccc3C2)c1)N1CCOCC1 | -50.3 |
| CN1CCc2c(sc(N)c2C(N)=O)C1 | 6.59 |
| NS(=O)(=O)c1ccc(CCNC(=O)C2CCN(S(=O)(=O)c3cnc[nH]3)CC2)cc1 | -2.97 |

| Structure (SMILES) | hERG current change (%, negative = inhibition) at 10uM [%] |
| --- | --- |
| COc1ccc2c(c1)CC(N1CCN(C)CC1)c1cc(OC)ccc1S2.O=C(O)/C=C\C(=O)O (stereo not drawn) | -25.9 |
| COc1ccc(S(=O)(=O)N2CCOCC2)cc1C(=O)NCC(c1ccco1)N1CCCC1 (stereo not drawn) | 3 |
| COc1ccc(N2C(=O)C(CN3CCN(C)CC3)C2c2ccccc2)cc1 (stereo not drawn) | -16 |
| CCN(CC)C(=O)c1ccc(C)c(Br)c1 | -0.776 |
| O=C(COc1ccc(Cl)cc1)NC(=S)Nc1ccccc1N1CCOCC1 | 17.4 |
| O=C(NC1CC1)c1sccc1-n1cccc1 | 8.56 |
| Cc1oc(S(=O)(=O)N2CCCCC2)cc1NC(=O)Nc1ccc(F)cc1 | 3.43 |
| COc1cc(/C=C2\SC(N3CCC(C)CC3)=NC2=O)ccc1O | -5.99 |
| Cc1nn(-c2ccccc2)c(C)c1C(=O)NCc1ccc(F)cc1 | -53.2 |
| COc1cccc(-c2cc(C(F)(F)F)nc(-n3ccc([N+](=O)[O-])n3)n2)c1 | -6.33 |
| COc1cc(C)c(Br)cc1S(=O)(=O)NCc1ccccc1 | 12.9 |
| Cc1ccc(C2CC(=O)C=C(Nc3ccc(Cl)cc3)C2)cc1 (stereo not drawn) | 7.93 |
| COC(=O)C1CCN(Cc2cn(-c3ccccc3)nc2-c2ccc3c(c2)OCO3)CC1 | -33.7 |
| Cc1ccc(-n2c(C)cc(/C=C3\NC(=O)NC3=O)c2C)c(C)c1 | -5.9 |
| Cc1ccc(N=Nc2c(N)n[nH]c2N)cc1 | 24.5 |
| Cc1ccc(CN2Cc3cccc4c3[C@@H](CC2=O)[C@H](O)[C@H](O)C4)cc1 | 19.6 |
| C=CCOc1ccc(CN(C)CC(O)COc2ccc(CCC(C)=O)cc2)cc1 (stereo not drawn) | -63.6 |
| CC(=O)Oc1ccc2oc(=O)c3c(c2c1)CCCN3C(=O)CN1CCN(c2ncccn2)CC1 | -7.91 |
| [Br-].c1ccc(-c2c[n+]3c(n2-c2ccccc2)CCC3)cc1 | -3.72 |
| CCCCc1nc2ccccc2n1Cc1nnc2n1-c1ccccc1SC2 | -63 |
| O=[N+]([O-])c1cc(/C=N\O)ccc1Oc1ccc(F)cc1 | -72.1 |

| Structure (SMILES) | hERG current change (%, negative = inhibition) at 10uM [%] |
| --- | --- |
| Cc1ccc2c(CC(=O)OCc3cc(=O)n4c(n3)sc3ccccc34)coc2c1 | 5.05 |
| O=C(CSc1ccc(-c2ccco2)nn1)Nc1ccccc1 | -47.6 |
| N#Cc1c(C(F)(F)F)cc(-c2ccccc2)n(N)c1=O | 13.9 |
| CCc1ccc2[nH]c(=O)c(CN(Cc3ccccc3)C(=O)Nc3ccccc3OC)cc2c1 | 4.2 |
| CC(C)Cn1c(N)c(C(=O)NCCN2CCOCC2)c2nc3ccccc3nc21 | -72.7 |
| c1csc(CNc2ncnc3sccc23)c1 | -20.3 |
| COc1ccccc1NC(=O)Nc1ncccc1C | -1.09 |
| CSc1ccccc1NC(=O)Cn1ccsc1=N | 33.3 |
| CCCCCCC(=O)Nc1c2c(nc3ccccc13)N(C)CC2 | -68 |
| COc1ccc(OC)c(S(=O)(=O)N(C)CC(=O)N2CCc3ccccc3C2)c1 | -35.1 |
| CCC1CCCCN1CCn1c(=S)[nH]c2cc(OC)c(OC)cc2c1=O (stereo not drawn) | -25.4 |
| CN(C(=O)C1CCC(=O)N(CCCN2CCCC2=O)C1)C(C1CC1)C1CC1 (stereo not drawn) | 12.1 |
| COc1ccc(OC)c(N2CC(O)(c3cccs3)[N+]3=C2SCCC3)c1.[Br-] (stereo not drawn) | -50.5 |
| CC(C#N)Sc1nnc(-c2ccccc2F)n1C1CC1 (stereo not drawn) | 18.2 |
| O=C(c1ccccc1F)N(Cc1cccs1)C1CCS(=O)(=O)C1 (stereo not drawn) | 21.9 |
| COc1ccc(N2CCN(CC(O)COc3ccc([N+](=O)[O-])cc3)CC2)cc1.Cl (stereo not drawn) | -62.5 |
| CC(C)(C)OC(=O)N1CCC(CC2CC(c3cccc(Br)c3)=NO2)(C(=O)NCC2CCCCC2)CC1 (stereo not drawn) | 13.7 |
| Cc1cc(C[n+]2cc(Br)ccc2N)c2ncccc2c1.[Br-] | -68 |
| Cc1ccc(S(=O)(=O)NCCC(=O)N2CCN(c3cccc(Cl)c3)CC2)cc1C | 4.35 |
| OC1C=CSc2nc3ccccc3n21 (stereo not drawn) | 4.02 |
| CCOc1cccc2sc(N(CCN(CC)CC)C(=O)c3ccc(S(=O)(=O)N4CCCCC4)cc3)nc12.Cl | -62.4 |

| Structure (SMILES) | hERG current change (%, negative = inhibition) at 10uM [%] |
| --- | --- |
| O=C(CCCc1nc(-c2ccc(Cl)cc2)no1)Nc1cccnc1 | -24.6 |
| CC(=O)c1ccc(/C=C/c2nc3ccccc3n2C)o1 | -5.96 |
| O=C(Nc1ccc(N2CCOCC2)c(Cl)c1)c1ccccc1F | 3.56 |
| Cc1ccc(OCC(=O)Nc2ccc3c(c2)nc(CCN2CCC(C)CC2)n3C)cc1 | -70.6 |
| CC1(C)CC(=O)c2ccc(OCc3ccc([N+](=O)[O-])cc3)cc2O1 | -57.7 |
| Cc1ccccc1C(=O)N1CCC(C(=O)Nc2cccc(F)c2)CC1 | -3.49 |
| CN(C)CCCNc1c2c(nc3cc(-c4cccc(F)c4)nn13)CCC2 | -69.1 |
| COc1ccccc1C(=O)Nc1cccc2nc(C)ccc12 | 8 |
| CN1CCN(C(=O)c2cc3c(s2)-c2ccccc2S(=O)(=O)C3)CC1 | 4.14 |
| CN(CC(=O)NCCN1CCN(Cc2ccccc2)CC1)S(=O)(=O)c1cccc2nsnc12 | -25.4 |
| CC(C)NC(=S)N1CCC(Cc2ccccc2)CC1 | -2.26 |
| COc1ccc(N2C(=S)NC(C)(C)CC2(C)c2ccc(OC(C)=O)cc2OC(C)=O)cc1 (stereo not drawn) | 6.26 |
| C/C(=N\Nc1ccccn1)c1ccc(C(C)C)cc1 | 23.7 |
| CCOC(=O)N1CCN(CC(=O)Nc2ccc(F)c(F)c2F)CC1 | 7.7 |
| CCCC(=O)c1ccc(N2CCN(C(=O)OCC)CC2)c(F)c1 | -14.2 |
| Cc1c(CN(C)C)c2c(n1C)C(=O)c1ccc(Br)cc1-2.Cl | -37.3 |
| CCCCC1=CC2=CC(=O)C(C)(OC(=O)CC)C(=O)C2=CN1CCc1ccccn1 (stereo not drawn) | -4.43 |
| CCC(=O)N1CCN(c2nc3ccc(Br)cc3s2)CC1 | -44.2 |
| O=C(CCN1CCN(C(=O)c2ccccc2)CC1)c1ccc(Br)cc1 | -29.5 |
| COc1ccccc1NC(=O)Nc1nn(C)c2cccc(N(C)C)c12 | 11 |
| CN(C(=O)COC(=O)/C=C/c1cn(-c2ccccc2)nc1-c1ccc2c(c1)OCCO2)C1CCS(=O)(=O)C1 (stereo not drawn) | -3.86 |

From article PMC4336329 (PLoS ONE, 2015)
